Pf growth 96h: inhibits malaria parasite growth, 96 h. 6.9% of 320,000 active. Potency, µM (top dose mostly 28.7 µM), for the others: at the highest dose activity change, negative = inhibition, usual class: inhibitors. P. falciparum luciferase reporter growth, 96 h. AID 504834; note: potency is the fitted concentration of half-maximal effect; % is set by controls: 0 for no effect and ±100 for the full control effect
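Cell-based qHTS: luciferase-tagged P. falciparum in erythrocytes (2% hematocrit, 0.05% parasitemia final) incubated with compounds for 96 hours, 37 C, 5% CO2; luciferase detection reagent then added and luminescence measured.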
Shiga inhibitor: inhibitors of Shiga toxin in Vero cells. Vero cells, Shiga toxin protein synthesis inhibition reporter. inhibition, % at 38.7 µM. 9.2% of 290,000 active; in the data active = inhibition mostly above about 28%, no sharp cut-off; inactive = mostly below about 43%; note: 0% is about no effect
Pf growth 48h: P. falciparum growth inhibition at 48 hours (one generation). 5.9% of 310,000 active. AID 504832. P. falciparum luciferase growth in erythrocytes, 48 h. Potency, µM (titrated, usually from 28.7 µM), for inactives: top-dose activity change, negative = inhibition, usual class: inhibitors; note: potency is the fitted concentration of half-maximal effect; % is set by controls: 0 for no effect and ±100 for the full control effect
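Luciferase-expressing P. falciparum in infected erythrocytes (2% hematocrit, 0.1% parasitemia final) in RPMI 1640/0.5% Albumax were exposed to compound for 48 hours at 37 C, 5% CO2; growth read as luminescence.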
LmPK inh: LmPK (Leishmania mexicana) enzyme inhibition; Q27686; purified LmPK, Kinase-Glo ATP luminescence, 1 h; 0.37% of 290,000 active; Potency, µM (doses to about 57.5 µM), inactives show at the top dose activity change, negative = inhibition, usual class: inhibitors; note: potency is the fitted concentration of half-maximal effect; % is set by controls: 0 for no effect and ±100 for the full control effect
Target sequence (Q27686 whole entry, looked up): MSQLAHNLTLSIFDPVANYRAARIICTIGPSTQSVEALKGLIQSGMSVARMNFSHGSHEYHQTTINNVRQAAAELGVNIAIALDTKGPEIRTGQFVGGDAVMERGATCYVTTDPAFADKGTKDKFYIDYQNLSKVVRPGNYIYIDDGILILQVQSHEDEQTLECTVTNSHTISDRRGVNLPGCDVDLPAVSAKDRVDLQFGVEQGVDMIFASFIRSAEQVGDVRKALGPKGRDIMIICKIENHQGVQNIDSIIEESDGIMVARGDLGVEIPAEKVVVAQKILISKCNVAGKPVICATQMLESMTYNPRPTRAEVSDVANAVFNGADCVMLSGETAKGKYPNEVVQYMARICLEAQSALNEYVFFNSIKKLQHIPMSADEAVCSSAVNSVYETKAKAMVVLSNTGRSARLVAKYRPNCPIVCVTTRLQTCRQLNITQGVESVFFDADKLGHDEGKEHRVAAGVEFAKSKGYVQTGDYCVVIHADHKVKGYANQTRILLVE
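Screened at intermediate enzyme activity to detect both inhibitors and activators: LmPK at 0.1 nM, with a 0.5 nM enzyme column as activation reference. PEP 0.5 mM, ADP 0.1 mM; ATP detected by luminescence after 1 h.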
CHX counter: counter-screen for Shiga toxin inhibitors: cycloheximide protein synthesis inhibition; 12% of 300,000 active; cell reporter, cycloheximide protein synthesis inhibition counterscreen; max response, %; AID 2314; in the data active = max response mostly above about 13%, no sharp cut-off; inactive = mostly below about 14%; note: read at 38.3 µM for the half of the compounds with a filed dose; 0% is about no effect
Active calls of the source: *; i = inactive; ? = inconclusive; . = not tested or not shown; + = active, no number; [ ] = remark or other dose. The list is not random: actives were taken first. Their share in the collection is about 22%. Unless noted, calls come from the whole dose curve; as a rule, active = well fitted inhibition curve with a large enough effect; inconclusive = small, poorly fitted or top-dose-only effect, or another doubt; inactive = no such curve, though single readings can be large or run the other way.

SMILES | Pf growth 96h | Shiga inhibitor | Pf growth 48h | LmPK inh | CHX counter
CNC(=O)c1ccc(-n2cccn2)nc1 | 3% | -8 | 58% | -9% | 11
CCCCN1CCC(COC(=O)c2cc(Cl)c(N)c3c2OCCO3)CC1 | -3% | . | -9% | . | .
CN(c1ccccc1)S(=O)(=O)c1cccc(NC(=O)c2cncc(Br)c2)c1 | 8.3µM* | -5 | 10µM* | 0% | -4
N/C(=N\OC(=O)c1cccc2ccccc12)c1cccnc1 | -7% | 94* | ? | -4% | 42*
CCCC1(c2ccccc2)NC(=O)N(CC(=O)Nc2sc(-c3ccccc3)cc2C(=O)OCC)C1=O (stereo not given) | . | 15 | ? | 12% | 7
Cc1ccc(CSc2nnc(-c3ccncc3)o2)c(C)c1 | ? | 28 | -1% | -3% | -1
O=C(CCc1ccc(F)c(F)c1)NC1CCCN(Cc2ccc(Cl)cc2)C1 (stereo not given) | 9.3µM* | -17 | -22% | 2% | -2
Cc1csc(C(=O)O)c1NC(=O)c1cccc([N+](=O)[O-])c1 | -6% | -2 | 27% | 3% | 3
NS(=O)(=O)c1ccc(NC(=O)/C=C/c2ccccc2[N+](=O)[O-])cc1 | -19% | 22 | -26% | 0% | -3
Cc1oc2cc3oc(=O)c(CCC(=O)NCc4ccccn4)c(C)c3cc2c1C | ? | 7 | -8% | 6% | -3
CCCCCCN(C(=O)CCCCCN1C(=O)NC(c2ccc(-c3ccccc3)cc2)C(C(=O)OCc2ccccc2)=C1C)C(C(=O)NCCCC)c1ccc(O)cc1 (stereo not given) | 2.1µM* | -9 | ? | 2% | -2
CCOCCn1c(CN2CCN(c3ccc(F)cc3)CC2)nc2c1c(=O)n(C)c(=O)n2C | 7.4µM* | -16 | . | 14% | 1
O=C(CSCc1ccccc1)Nc1ccc(Cl)cn1 | . | 90 | 35% | 1% | 36
COc1ccccc1NC(=O)CSc1ccc(-c2ccccn2)nn1 | ? | 19 | ? | 0% | 13*
CCNC(=S)Nc1cc(C(=O)N2CCCC2)ccc1N1CCCC1 | -19% | -13 | 5% | 3% | -6
O=c1c(-c2ccc(Cl)cc2)cnc2n1CCS2 | 41% | 67* | 51% | -5% | 29*
O=C(COc1ccccc1)NC1CCCCCCC1 | -7% | 44* | 36% | 3% | 28*
O=C(NC(=S)Nc1ccccc1)c1cccs1 | -4% | 81* | 7% | -1% | 60*
CCOC(=O)C1=C(C)N=C2SC(C)C(=O)N2C1c1ccccc1 (stereo not given) | 2% | -11 | ? | -4% | -2
COc1ccc(N2CC(C)Cn3c2nc2c3c(=O)n(CCc3ccccc3)c(=O)n2C)cc1 (stereo not given) | -9% | -6 | ? | -1% | -3
CCN(Cc1ccccc1)C(=O)CN1C(=O)COc2ccc(S(=O)(=O)N3CCCCCC3)cc21 | ? | -11 | 10µM* | 2% | 4
CC(Oc1ccc(Br)cc1)C(=O)Nc1nnc(C2CC2)s1 (stereo not given) | 1% | . | -10% | . | .
CN(C)c1nc2sc3c(c2c(=O)n1C)CC(C)(C)OC3 | 28% | 44* | 21% | -10% | 11*
Cc1nn(-c2cccc(C(F)(F)F)c2)c(Cl)c1/C=N/Nc1cccc(C(=O)O)c1 | i | + | 257% | -6% | 106*
COc1ccc(-n2nc(C(=O)NCC(=O)NC3CCCCC3)c3ccccc3c2=O)cc1 | 0% | 18 | -25% | 7% | 8
SMILES | Pf growth 96h | Shiga inhibitor | Pf growth 48h | LmPK inh | CHX counter
C=CC1=C2C=C(C3CC3)N(CCCOC(C)C)C=C2C(=O)C(C)(OC(=O)c2ccco2)C1=O (stereo not given) | . | . | . | -2%[11.5 µM] | .
c1ccc(-c2cnc(-c3ccccc3)nc2)cc1 | . | 88* | 257% | ? | 69*
CCN(CC)S(=O)(=O)c1cc(C(=O)Nc2cc(C)[nH]n2)ccc1Cl | 68% | 117* | . | -1% | 67*
CC(C)Oc1ccc(CC2CC(=O)NC2=O)cc1 (stereo not given) | 10µM* | -5 | 40% | 0% | -2
C/C(Cn1cnc([N+](=O)[O-])n1)=N\NC(=O)c1ccccc1 | -1% | 57* | 40% | -6% | 30*
COc1ccc(OC)c(-n2c(-c3cc(-c4ccc(F)cc4)n[nH]3)n[nH]c2=S)c1 | 66% | -9 | ? | 14µM* | -9
O=C(N/N=C\c1ccc(F)cc1)c1csnn1 | 67% | 106* | 50% | -27% | 44*
CCOC(=O)c1cc(-c2ccc(OC)cc2OC)nn1-c1ccc(C(=O)O)cc1 | ? | 5 | -17% | -1% | 21*
Oc1ccc(-c2nc3ccc4ccccc4c3c3c2CCC3)cc1O | 6% | 13 | 15µM* | 4% | 23
CC(=O)N1N=C(c2ccc(Br)cc2)CC1c1cn(C)c2ccccc12 (stereo not given) | ? | 2 | 4% | 1% | 1
CC(=O)OC1CC[C@@]2(C)C(CCC3C2CC(=O)[C@@]2(C)C3CC3CC(C)=CC(=O)C32)C1 (stereo not given in full) | -26% | -11 | -19% | 2% | -3
COC(=O)c1c(NC(=O)c2c(-c3ccccc3Cl)noc2C)sc2c1CCC2 | 2.1µM* | -19 | . | 3% | -1
